Consider one compound from the supplement of paper PMC12819154, “High-throughput peptide-centric local stability assay extends protein–ligand identification to membrane proteins, tissues and bacteria” (Nature Structural & Molecular Biology, 2025).
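Note: lysate desalted by size exclusion to strip endogenous ATP, peptide intensities built from DIA-NN precursor signals, and peptides missing any value discarded before comparison.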

The target of the experiment is T1, UniProt P0AES0.
T1 sequence (whole entry): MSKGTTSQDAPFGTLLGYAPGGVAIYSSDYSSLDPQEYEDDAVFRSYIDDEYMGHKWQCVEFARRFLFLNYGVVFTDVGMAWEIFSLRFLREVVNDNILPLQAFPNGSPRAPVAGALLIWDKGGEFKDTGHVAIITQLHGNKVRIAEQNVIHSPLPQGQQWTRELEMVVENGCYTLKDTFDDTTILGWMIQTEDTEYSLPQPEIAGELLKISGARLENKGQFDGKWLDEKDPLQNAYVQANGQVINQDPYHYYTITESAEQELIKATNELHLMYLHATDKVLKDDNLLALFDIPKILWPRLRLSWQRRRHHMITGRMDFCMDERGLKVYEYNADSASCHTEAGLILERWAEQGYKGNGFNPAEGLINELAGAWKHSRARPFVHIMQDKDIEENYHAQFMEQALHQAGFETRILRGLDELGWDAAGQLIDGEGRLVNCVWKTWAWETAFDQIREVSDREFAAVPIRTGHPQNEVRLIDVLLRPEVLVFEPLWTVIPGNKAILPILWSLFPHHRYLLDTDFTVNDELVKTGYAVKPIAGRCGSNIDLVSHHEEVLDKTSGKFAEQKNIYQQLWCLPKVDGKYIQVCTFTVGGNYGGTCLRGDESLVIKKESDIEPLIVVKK
Kind of experiment: log2 fold change of tryptic peptide abundance, ligand vs vehicle (limited proteolysis) (log2 ratio); higher = more trypsin-susceptible (destabilized). To be noted: peptide sequence: TGYAVKPIAGR; peptide start residue: 528; ligand concentration: 5 mM; sample: E. coli desalted lysate; replicate design: treated before aliquoting. The procedure:
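HT-PELSA: desalted E. coli K-12 BW25113 lysate (with 12 mM MgCl2) incubated with 5 mM ATP (pH 7) or water for 30 min at 25 C, then a 4 min trypsin pulse at 22 C. Peptides were quantified by DIA-MS (4 replicates). Value is the peptide log2 fold change (treated/control); negative = stabilized. Scale: negative = ligand-stabilized region.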
Turning to `Nc1ncnc2c1ncn2[C@@H]1O[C@H](COP(=O)(O)OP(=O)(O)OP(=O)(O)O)[C@@H](O)[C@H]1O` [adenosine 5'-triphosphate], the log2 fold change was -1.49.
